Compounds with a hit are over-represented: about 27% of the library has one in this group of screens.
Cav32 inh: human Cav3.2 channel inhibition, primary screen. hit rate 4% among 100,000. Cav3.2-expressing cells, Fluo-4 calcium fluorescence FDSS; hits give low values. O95180. B-score at 10 µM;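 active = single-dose well whose peak fluorescence ratio is a statistical outlier from its plate by either plate-standardised score or position-corrected B-score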
CYP2C19 inh: blocks human cytochrome P450 2C19 | P33261 | CYP2C19 Supersomes, luciferin-H EGE luminescence, 30 min | inhibition, % at 5 µM | hit rate 21% among 96,000;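 active = CYP2C19 inhibition above a set limit at 5 µM in the primary screen, cut at about 50% in these data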;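 note: plate controls were negative control wells for no effect and 2.5 mM tranylcypromine positive control for full effect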
CYP2C9 inh: inhibitors of human CYP2C9; CYP2C9 Supersomes, luciferin-H conversion, luminescence; inhibition, % at 5 µM; hit rate 20% among 96,000;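 active = blocking of liver enzyme CYP2C9 beyond about 50% at 5 µM, limit read from the data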
CYP2C19 activ: cytochrome P450 2C19 (human) activation. P33261. 96,000 tested, under 10 active. activation factor at 5 µM. recombinant CYP2C19, luciferin-H EGE luminescence; hits give high values; 0 = fully inhibited enzyme, 1 = untreated enzyme. AID 1025;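 active = activation factor of at least 2 at 5 µM in the primary screen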;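 note: 0 = wells with 2.5 mM tranylcypromine and 1 = vehicle-only wells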
CYP2C9 activ: activators of human CYP2C9; recombinant CYP2C9, luciferin-H conversion, luminescence; hits give high values; factor 1 = untreated enzyme, 0 = blocked; activation factor at 5 µM; hit rate 1.4% among 96,000; AID 1024;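 active = activation factor of 2 or more for CYP2C9 at a 5 µM dose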;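 note: 0 = sulfaphenazole-blocked wells and 1 = vehicle-only wells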
* marks the source's active call; other numbers are inactive results; . = no result given.

SMILES	Cav32 inh	CYP2C19 inh	CYP2C9 inh	CYP2C19 activ	CYP2C9 activ
CCOc1ccc2nc(SCC(=O)N3CCN(C(=O)c4ccco4)CC3)sc2c1	.	29	53*	0.7	0.5
CCc1nn2cc(-c3ccccc3)nc2s1	0.13	88*	59*	0.1	0.4
Cc1ccc2c(c1)c1c(n2CC(O)Cn2c(C)nc3ccccc32)CCCC1 (stereo not drawn)	-1.7	14	77*	0.9	0.2
COC(=O)c1ccc(Cl)c(NC(=O)CSc2ncn[nH]2)c1	-1.2	74*	41	0.3	0.6
COc1ccc(OC)c(-n2nnnc2SCC(=O)NCCc2ccccc2)c1	-0.42	60*	54*	0.4	0.5
COc1ccc(C=Nc2cccc3c(=O)[nH][nH]c(=O)c23)c2ccccc12	0.68	42	79*	0.6	0.2
CC(=O)Nc1ccc(S(=O)(=O)N2CCCN(S(=O)(=O)c3ccc(C)cc3)CC2)cc1	0.074	29	43	0.7	0.6
CC(C)(C)OC(=O)N1CCC[C@H]1c1nnc(SCc2ccc(Cl)cc2Cl)o1	-5.8*	40	24	0.6	0.8
CC1CCN(S(=O)(=O)N2CCC(C(=O)NCc3cccs3)CC2)CC1	-1.3	2	13	1	0.9
COc1ccc(-n2c(SCC(=O)NNC(=O)c3ccccc3C)nnc2-c2ccncc2)cc1	0.87	17	29	0.8	0.7
Clc1ccc(OCc2nn3c(-c4ccccc4)nnc3s2)c(Cl)c1	0.69	3	23	1	0.8
O=C(CC12CC3CC(CC(C3)C1)C2)NCO	0.063	-1	-10	1	1.1
O=C(CN1CCOCC1)OCCCC1CCCCC1	-0.036	73*	8	0.3	0.9
COCC(=O)NC1CCN(C(=O)NCc2ccccc2)CC1	0.25	0	-6	1	1.1
CC(C)(C)OC(=O)N1CCN(C(=O)[C@H](Cc2ccc(O)cc2)n2cc(CCO)nn2)CC1	-0.49	.	.	.	.
O=[n+]1c2c(n([O-])c3cc(F)c(F)cc31)CCCC2	0.39	-22	-16	1.2	1.2
COc1ccc(C(O)P(=O)(OC2CCCCC2)c2ccc(N(C)C)cc2)cc1OC (stereo not drawn)	.	56*	2	0.4	1
COc1ccc(C)cc1NC(=O)CN1CCN(S(=O)(=O)c2ccc(Cl)cc2)CC1	0.21	66*	65*	0.3	0.4
CCn1c(SCc2nc3ccccc3s2)nnc1-c1ccccc1	-0.29	99*	20	0	0.8
COC(=O)c1ccc(CSc2nc(C)nc3c2c(=O)n(C)c(=O)n3C)o1	0.91	.	.	.	.
COc1ccc(Oc2nc(SC)nc3ccccc23)cc1	-0.014	1	-6	1	1.1
CC(=O)Nc1ccc(C(=O)N2CCCC2)cc1	0.65	6	-10	0.9	1.1
CN(C)c1ccc(CNC2CC(C)(C)NC(C)(C)C2)cc1	-0.55	-17	-19	1.2	1.2
CCSc1ccccc1C(=O)N1CCN(Cc2ccc3c(c2)OCO3)CC1	-0.35	12	3	0.9	1
COc1ccccc1C(=O)NCCC(=O)N1CC(=O)Nc2ccccc21	-0.93	-17	-97	1.2	2*
SMILES	Cav32 inh	CYP2C19 inh	CYP2C9 inh	CYP2C19 activ	CYP2C9 activ
CC1(C(=O)NC2CCCC2)CCC(=O)N1Cc1ccc2c(c1)OCO2 (stereo not drawn)	0.43	6	40	0.9	0.6
CCn1c(CSc2nc(C)cc(C)n2)nnc1SCC(=O)N1CCCc2ccccc21	1.9	47	-74	0.5	1.7
COC(=O)Cc1ccc2c3ccccc3n(C)c2c1	-0.58	71*	4	0.3	1
NC(=O)CC1SC(N)=NC1=O (stereo not drawn)	-0.76	2	4	1	1
COc1ccc(N(CC(=O)NCc2ccc3c(c2)OCO3)S(C)(=O)=O)cc1OC	-1.5	19	13	0.8	0.9
Cc1ccc(OC(=O)CCc2c(C)nc3ncnn3c2C)cc1	-1.1	56*	10	0.4	0.9
Cc1nn(C)c(C)c1NC(=O)c1ccc(S(=O)(=O)N(C)C)cc1	1.3	-1	1	1	1
Fc1ccc2c(c1)C(c1ccncc1)=NNC(c1cccnc1)=N2	-0.057	51*	54*	0.5	0.5
C=C(C)C(=O)Nc1cccc(C2=NOC3(C2)C[C@@H](C(N)=O)N(C(=O)CC(c2ccccc2)c2ccccc2)C3)c1 (stereo partly drawn)	-0.32	.	.	.	.
Cc1ccc(C(=O)CSc2cc(C)nc(SCC(=O)c3ccccc3)n2)cc1	-1.5	33	73*	0.7	0.3
O=C(NCCO)c1ccc2[nH]c3c(c2c1)CCCC3	0.76	83*	24	0.2	0.8

Assay outcomes as filed in PubChem BioAssay.
